High-throughput results: PubChem BioAssay, National Center for Advancing Translational Sciences (NCATS)
TDP43 rescue = rescues yeast growth from TDP-43 toxicity. AID 652104. Potency, µM (titrated, usually from 46.1 µM), for the others: at the top dose growth rescue (activation), usual class: activators. 1.8% of 410,000 active. TDP-43 expressing yeast growth rescue, BacTiter-Glo, 24 h; note: % of control where 0% means no effect; nearly all actives have a fitted effect of over 50% in size
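Yeast expressing TDP-43 (pregrown in raffinose, seeded at OD600=0.02 in galactose medium) exposed to compounds 24 hr at 30 deg C. Growth read by BacTiter-Glo luminescence; rescue of toxicity appears as increased signal.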
FUS suppressor = rescues growth of FUS-expressing yeast; S. cerevisiae FUS-expressing, growth rescue, OD600, 24 h; Potency, µM (highest dose often 76.6 µM), actives largely listed as activators; 0.24% of 390,000 active; AID 1347120;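 note: plate controls were DMSO vehicle for no effect and reference control for full effect; nearly all actives have a fitted effect of over 55% in size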
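Compound concentration series was pinned onto galactose-induced FUS-expressing yeast seeded at OD 0.005. Plates sat 24hr at 30C; absorbance at 600 nm gave growth. DMSO served as background control.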
aSyn yeast inh = inhibitors of alpha-synuclein toxicity in yeast; Yeast expressing alpha-synuclein, growth rescue, BacTiter-Glo, 24 h; Potency, µM (titrated, usually from 46.1 µM), inactives show at the highest dose growth rescue (activation), most hits filed as activators; 0.14% of 370,000 active; AID 652106; note: % of control where 0% means no effect; nearly all actives have a fitted effect of over 65% in size
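Galactose-induced alpha-syn yeast (OD600=0.02, raffinose-pregrown) + pinned cpd, 24 hr, 30 deg C; growth by BacTiter-Glo luminescence. Growth restoration scores as activation.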
Abeta rescue = restores growth of yeast expressing A-beta42 peptide; yeast expressing A-beta42, growth rescue, OD600, 48 h; response scale: 0% DMSO, 100% iron-clioquinol control; Potency, µM (highest dose often 46.1 µM), usual class: activators; 0.063% of 410,000 active; AID 1347071; note: nearly all actives have a fitted effect of over 55% in size
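Yeast A-beta toxicity model in growth medium with pinned compounds, 48 h at 30 C; growth read as absorbance at 600 nm. Normalized to FeCl3/clioquinol equimolar mix (positive) and DMSO (negative).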
* = called active by the depositor; i = inactive; ? = inconclusive; / = no result given; [ ] = another dose, or the depositor's remark. The list is not random: actives were taken first. Their share in the collection is about 2.1%. Calls come from the whole dose curve; as a rule, active = well fitted curve in the direction sought with a large enough effect; inconclusive = small, poorly fitted or top-dose-only effect, or another doubt; inactive = no such curve, though single readings can be large; an effect the other way counts as inactive or inconclusive. Potency is the fitted concentration of half-maximal effect.

SMILES | TDP43 rescue | FUS suppressor | aSyn yeast inh | Abeta rescue
Cc1ccc(Cl)cc1N1CCN(C(=O)c2noc(C)c2[N+](=O)[O-])CC1 | 12.6µM* | i | 2.5% | i
Cc1cc(C)cc(NC(=O)O[C@@H]2CC[C@@]34CCCN3C(=O)CCC[C@H]4C2)c1 | / | i | / | /
C/C(=N/NC(=O)c1ccc(C(C)(C)C)cc1)c1ccccn1 | 14.1µM* | i | ? | i
CCN(Cc1cccc(S(=O)(=O)O)c1)c1ccc(C(=C2C=CC(=[N+](CC)Cc3cccc(S(=O)(=O)O)c3)C=C2)c2ccc(O)cc2S(=O)(=O)O)cc1 | / | / | -63.7% | /
CN1c2ccccc2SC2C(c3ccccc3)=NOC21 (stereo unspecified) | 17.8µM* | i | 9.0% | i
Cc1ccc(CCNC(=O)c2c(C)nn(-c3ccc(F)cc3)c2-n2cccc2)cc1 | 22.4µM* | i | 8.5% | i
O=C(/C=C/c1ccc2c(c1)OCO2)N1CCN(c2ccccc2F)CC1 | 35.5µM* | / | 4.9% | i
COc1cc(C=O)ccc1OCc1ccccc1Br | 11.2µM* | / | -19.3% | i
O=C(c1ccc2nc[nH]c2c1)N1CCN(c2cccc(C(F)(F)F)c2)CC1 | 9.5% | i | 0.0% | i
CCCCOc1ccc(C(=O)N2CCC(c3nc4ccccc4o3)CC2)cc1 | 28.2µM* | i | / | i
Cc1ccc(S(=O)(=O)NC23CC4CC(CC(C4)C2)C3)cc1 | ? | i | -2.9% | i
CC(=O)Nc1ccc(/C=C2\CCc3ccccc3C2=O)cc1 | 35.5µM* | i | 0.0% | i
Cc1ccc(NC(=O)c2sccc2-n2cccc2)c(C)c1 | 22.4µM* | i | 6.6% | i
CCOc1ccc2ncc(C(=O)c3ccc(OC)cc3)c(N3CCN(CC)CC3)c2c1 | 12.9% | i | 0.2% | i
COc1ccc2sc(-c3ccc(N(C)C)cc3)c(C#CC(C)(C)O)c2c1 | -4.2% | i | -0.7% | i
Cc1cc(C)cc(NS(=O)(=O)c2ccc(-c3cc(C)no3)cc2)c1 | ? | i | / | i
Clc1cccc(OCc2nnc(-c3ccccc3Br)o2)c1 | 17.8µM* | i | ? | i
Cc1ccc(S(=O)(=O)NCCc2ccccc2)cc1 | ? | i | 13.3% | i
O=C1c2ccccc2C(=O)N1c1ccccc1 | 3.8% | i | 0.4% | i
Cc1cccc(C)c1NC(=O)CSCc1cnn(-c2ccccc2)c1-n1cccc1 | 25.1µM* | i | / | i
Oc1c(-c2cc(-c3ccco3)[nH]n2)ccc2ccccc12 | 10µM* | i | -31.0% | i
CC(C)(C)NC(=O)C(c1cccc2ccccc12)n1c(=O)c(-c2ccco2)nc2ccccc21 (stereo unspecified) | 17.4% | ? | ? | i
Cc1cc(Br)c(NC(=O)COC(=O)C2CCCCC2)c(Br)c1 | 15.8µM* | i | -0.3% | i
COc1ccc(CCNC(=O)Cn2ncc3c2-c2cc(C)ccc2OC3)cc1 | / | i | / | /
O=C1C=C(c2cccc(Cl)c2)C[C@@H](c2ccc3c(c2)OCO3)C1 | ? | i | 13.0% | i
SMILES | TDP43 rescue | FUS suppressor | aSyn yeast inh | Abeta rescue
O=S(=O)(c1ccccc1F)N1CCN(c2nc(-c3cccs3)nc3ccccc23)CC1 | / | / | -0.9% | /
COc1ccc(C)cc1NC(=O)NCc1ccc2c(c1)CCN2C(=O)c1ccccc1 | 4.2% | ? | / | i
Cc1ccc(SCCNC(=S)Nc2cc(C)ccc2C)cc1 | 14.1µM* | i | 3.6% | ?
CC(C)C[C@H]1COCCS(=O)(=O)N1Cc1cccc(Cl)c1 | ? | i | 0.7% | i
CCOC(=O)CC[C@@]1(C(=O)OCC)C[C@@H](CC(=O)NCc2ccc(OC)c(OC)c2)C(=O)N2CCCC=C21 | / | i | / | /
NC(=S)Cc1ccc(Cl)cc1Cl | 12.6µM* | i | -3.6% | i
Cc1cccc(N2CC(C(=O)Nc3nnc(SCc4ccccn4)s3)CC2=O)c1 (stereo unspecified) | -1.1% | 17.8µM* | 3.1% | i
CCOC(=O)[C@@]12CN(C(=O)OC(C)(C)C)CC=C1N(Cc1ccc(OC)cc1)C(=O)[C@H]2CC(=O)NCC12CC3CC(CC(C3)C1)C2 | / | i | / | /
Oc1ccc(C[C@@H]2CNC(=S)N2CCc2cc(C(F)(F)F)cc(C(F)(F)F)c2)cc1 | 36.5% | i | -0.2% | i
COc1ccc(CCNCc2c(C(=O)O)c(C)n(Cc3c(F)cccc3Cl)c2C)cc1OC | 0.0% | i | / | i
COc1ccc([C@H]2OC(=O)C[C@@H]2C(=O)N2CCN(c3ccccc3F)CC2)cc1OC | / | i | / | /
CCN(CC)c1ccc2c(c1)oc(=O)c1c(Cl)cc(=O)oc12 | 20.6% | / | 12.6µM* | i
O=C(c1cc(-c2ccncc2)nc2ccccc12)N1CCN(c2ccccc2O)CC1 | -14.3% | 17.8µM* | -19.6% | i
CCOC(=O)c1ccc(NC(=O)CN(C)S(=O)(=O)c2ccc(Br)s2)cc1 | 11.8% | i | 3.4% | i
Oc1c(C(c2ccccc2)N2CCOCC2)sc2nc(-c3ccco3)nn12 (stereo unspecified) | 13.0% | i | / | i
FC(F)(F)Oc1cccc(Cn2ccc3ccc(-c4ccc5ccn(Cc6cccc(OC(F)(F)F)c6)c5c4)cc32)c1 | / | i | / | /
O=C(C1CCCN(S(=O)(=O)c2cccc3nonc23)C1)N1CCN(c2cccc(Cl)c2)CC1 (stereo unspecified) | -27.4% | i | 7.4% | i
Cc1ccc(CNc2cc(C)nc3nc(-c4cccc(C)c4)nn23)cc1 | 20µM* | i | -4.4% | i
O=C(O)Cn1c(-c2cccs2)cc2cc(Cl)ccc21 | 17.8µM* | i | / | i
N#Cc1cc(N)ccc1Sc1ccc(Cl)cc1 | 15.8µM* | i | 17.5% | i[9.22 µM]
OCCCN1CCC2(CCC(c3ccccc3)CC2)C1 (stereo unspecified) | / | i | / | /
Cn1c(=O)c2c(ncn2CCOc2cccc(Br)c2)n(C)c1=O | 14.1µM* | i | 27.5% | i
COc1ccc(-c2nc(N3CCN(S(=O)(=O)c4ccc(F)cc4)CC3)c3ccccc3n2)cc1 | / | / | -4.2% | /
Cc1ccccc1NC(=O)CSc1nc2nccnc2c(=O)n1CCc1c[nH]c2ccccc12 | 0.0% | i | / | i
N#Cc1c(-c2ccc3c(c2)OCO3)csc1N | 15.8µM* | i | 0.8% | i
SMILES | TDP43 rescue | FUS suppressor | aSyn yeast inh | Abeta rescue
CCOC(=O)[C@@]12CCCC3=C1N(CCC3)C(=O)[C@H]2CC(=O)NCCC(C)C | / | i | / | /
CC(/C=C/c1ccccc1)=N\NC(N)=S | 12.6µM* | i | 0.4% | i
C=C1C(=O)[C@]23C[C@H]1CC[C@H]2[C@]1(C)[C@@H](OC(C)=O)CC[C@@](C)(C(=O)OC)[C@H]1C[C@@H]3OC(C)=O | 17.8µM* | i | 17.4% | i
COc1ccc(CCSc2n[nH]c(C(C)C)n2)cc1 | / | / | -3.8% | /
Cc1ccc(S(=O)(=O)NCCNc2ccc([N+](=O)[O-])cc2C(F)(F)F)cc1 | 22.4µM* | i | ? | i
C=C1NN(Cc2ccccc2)C(=O)N1c1ccc(OC)cc1 | / | / | 6.1% | /
